From PubChem
FBW7 act – human FBW7 E3 ligase activation, primary screen | AlphaScreen FBW7–phospho-cyclin E peptide binding, activator screen | normalized activity (activation), % at 26.1 µM | 0.13% of 650,000 active | AID 1259310; in the data active = normalized activity above about 1.9%;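 note: purified mutant Fbw7 with reduced substrate affinity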
TEAD-YAP inh – TEAD-YAP interaction inhibition. HEK-TIYL cells, TEAD-Gal4/YAP UAS-luciferase luminescence. inhibition, % at 9.12 µM. 1.4% of 640,000 active. AID 1259422; in the data active = inhibition above about 32%;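 note: 0% = median of test compound wells and 100% = reference inhibitor wells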
MITF primary – inhibitors of human MITF; AlphaScreen MITF homodimerization, bead proximity signal; O75030; 0.91% of 650,000 active; AID 1259374; inhibition, % at 2.6 µM; in the data active = inhibition above about 50%;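 note: 0% = vehicle wells with protein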
GPR151 activ – human GPR151 activation. PathHunter beta-arrestin GPR151 cells, luminescence. activation, % at 11.2 µM. 1% of 650,000 active; in the data active = activation above about 4.9%;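 note: 0% = median of compound wells and 100% = cells with positive control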
Numbers without * were called inactive. The list is not random: actives were taken first. Their share in the collection is about 3.5%.

SMILES	FBW7 act	TEAD-YAP inh	MITF primary	GPR151 activ
Cc1ccc(C(=O)NC(C)Cc2cccs2)c(C)c1 (stereo not given)	0	88*	4	-7
Nc1ccc(-c2ccc3cnc(Nc4ccc(-n5cnc(N6CCOCC6)n5)cc4)nc3c2)cn1	1	65*	2	2
COc1ccc(-n2nnnc2SCC(=O)NC(C)(C)C)cc1OC	0	3	19	-1
CCCCN1C(=O)c2ccccc2S1(=O)=O	0	-1	8	1
CCOc1ccc2[nH]c(=O)c(CN(CCOC)C(=O)Nc3ccc(F)cc3)cc2c1	0	37*	1	1
COc1ccc(-c2nc(NCc3nc4ccccc4[nH]3)c3ncn(-c4ccsc4)c3n2)cn1	1	78*	0	-1
Cc1ccc(NC(=O)c2cc([N+](=O)[O-])ccc2Cl)cc1C	0	-21	10	-1
NC(=O)c1ccc(NC(=O)CSc2nc3sc4c(c3c(=O)[nH]2)CCCC4)cc1	0	-1	0	0
O=C(NCc1cccnc1)/C(=C/c1ccc(-c2ccc(Br)cc2)o1)S(=O)(=O)c1ccccc1	0	35*	2	0
COc1ccc(S(=O)(=O)NCC(c2ccsc2)N2CCCCCC2)cc1OC (stereo not given)	0	1	13	-2
Cc1cc(OS(=O)(=O)c2cn(C)c(=O)n(C)c2=O)ccc1C(C)C	0	-53	15	-1
O=C(c1cccc(C(=O)N2CCN(Cc3ccccc3)CC2)c1)N1CCN(Cc2ccccc2)CC1	0	16	-4	-1
O=C1NC(=S)N(c2ccccc2)C(=O)/C1=C\c1ccoc1	0	3	71*	1
CC(=O)Nc1ccc(Nc2nc(-c3cccc(N)c3)nc3c2ncn3-c2ccccc2)cc1	0	41*	25	0
COc1ccccc1NC(=O)Cn1cnc2sc(C(=O)NC3CCCC(C)C3C)c(C)c2c1=O (stereo not given)	2.0*	-10	12	-1
O=C(N=c1sn2c(c1[N+](=O)[O-])CCCCC2)c1ccccc1	0	84*	-2	-2
Oc1c(C(c2cccs2)N2CCOCC2)ccc2cccnc12 (stereo not given)	-1	77*	61*	2
CCOc1ccc(/C=C/C(=O)Nc2ncc(Cc3ccc(C)cc3)s2)cc1	0	3	-3	1
CN(c1ncccc1CNc1cc(Nc2ccc3c(c2)CC(=O)N3)ncc1C(F)(F)F)S(C)(=O)=O	0	35*	2	0
COc1ccc(S(=O)(=O)Oc2cccc3ccc(C)nc23)cc1OC	1.9*	9	10	4
COc1ccc(O)c(C2=Nc3ccccc3N=C(c3ccccc3)C2)c1	2.1*	-46	10	2
C#CCSc1nc2ccccc2c(=O)n1C	0	9	-24	1
CC(C)Cn1cc(C(=O)NCCCc2ccncc2)c(=O)c(C(=O)N2CCCCCC2)c1	0	7	-12	-1
CCCNc1nc(Nc2cnccn2)nc2c1ncn2C(C)C	0	46*	5	3
CCCCOC(=O)CSC1=C(C#N)C(c2ccc(Cl)cc2)CC(=O)N1 (stereo not given)	0	2	6	-1
SMILES	FBW7 act	TEAD-YAP inh	MITF primary	GPR151 activ
CCOC(=O)c1c(C)oc2cc(Br)c(OCc3ccc(C)cc3)cc12	0	9	7	1
Cc1cnc(Nc2ccc(N3CCOCC3)cc2)nc1Nc1ccc(N2CCOCC2)cc1	0	42*	9	5
CCn1c(=C2C(=O)NC(=O)NC2=O)c2cccc3cccc1c32	-1	15	61*	-1
Cc1cnc(Nc2ccc(N3CCOCC3)cc2)nc1NCc1ccccc1	0	37*	30	1
COc1cccc(N2CCN(c3c(-c4ccc(C)cc4)c(=O)c3=O)CC2)c1	0	66*	0	3
O=C(O)C1Nc2ccc3ccccc3c2C2C=CCC12 (stereo not given)	0	-2	24	0
c1cncc(CNc2ccnc(Nc3ccc(N4CCOCC4)cc3)n2)c1	0	-9	10	-1
C=CCc1ccccc1OCCCCNCCCOC	0	2	24	1
CC(=O)c1cccc(NC(=O)C(C)N2C(=O)C3C4C=CC(C5CC45)C3C2=O)c1 (stereo not given)	0	7	12	0
